40 molecules from ChEMBL document CHEMBL1157539, “Thousands of chemical starting points for antimalarial lead identification” (Nature, 2010) can be followed below.

The first test concerns Plasmodium falciparum. Briefly: GSK_TCMDC: Inhibition of Plasmodium falciparum Dd2 in whole red blood cells, using parasite LDH activity as an index of growth. Test compounds present at 2uM. In kind it is functional.
The molecule `Cc1cccc2nc(-c3cccc(-c4cccc(NC(=O)Cc5c[nH]cn5)c4)c3)[nH]c12` showed an Inhibition of 100%.
The same measure, in the same setting: with `O=C(/C=C/c1ccc(Cl)c(Cl)c1)NCCCCCN1CCC(NC(=O)Nc2cccc(Cl)c2)CC1` the figure was 13%; with `NCCCN(Cc1ccc(Cl)c(Cl)c1)C(=O)Nc1ccc(Cl)c(Cl)c1`, 41%.
Turning to `O=C(CCc1c[nH]cn1)Nc1cccc(-c2ccc(-c3nc4cc(F)ccc4[nH]3)cc2)c1`, the Inhibition turned out to be 79%.
Same read-out and setting: next, `Cc1noc(-c2ccc3c(c2)CCN(CCC2CCC(NC(=O)c4cc5ccccc5[nH]4)CC2)CC3)n1.Cl` (stereo not drawn): 41%; `c1ccc(Oc2ccc(Nc3ccnc(Nc4cccc(CNCCCN5CCOCC5)c4)n3)cc2)cc1`: 50%; `O=C(Nc1ccc(-c2ccccc2)c(OCCN2CCNCC2)c1)c1ccc(-c2ccc(Cl)cc2)cc1`: 31%.
In turn, `FC(F)(F)c1cccc2c(NN=Cc3ccccc3)ccnc12` gave an Inhibition of 90%.

Another test concerns HepG2. Briefly: GSK_TCMDC: Percent inhibition of human HepG2 cell line. Test compounds present at 10uM. The class given is functional.
In turn, `Cc1cc(C(=O)NCc2ccc(-c3c(C)noc3C)cc2)n(-c2ccccc2)n1` returned an Inhibition of 4%.
On the same count and under the same terms, with `Cc1c(Cc2ccccc2Br)cnc2nc(N)nc(N)c12.Cl` the figure was 67%; with `COC(=O)c1ccc(CC(C)NCC(O)c2ccc(C(O)CNC(C)Cc3ccc(C(=O)OC)cc3)cc2)cc1.O` (stereo not drawn), 24%; with `CC(C)C[C@H](NC(=O)c1cc(-c2ccc(F)cc2)no1)C(=O)O.CC(C)C[C@H](NC(=O)c1conc1-c1ccc(F)cc1)C(=O)O`, 7%.
Same read-out and setting: next, `CC(C)C[C@H](NC(=O)c1ccc(OCCN2CCOCC2)cc1)C(=O)N[C@H](/C=N/NC(=O)OC(C)(C)C)CCc1ccccc1`: 8%.
`Cc1ccc(Nc2nccc(N(C)c3ccc4c(c3)nc(NC(=O)Cc3ccc(Cl)c(Cl)c3)n4C)n2)cc1S(N)(=O)=O.O=C(O)C(F)(F)F` registered an Inhibition of 71%.
On the same count and under the same terms, next, `CN1CCCc2ccc(NC(=O)C=Cc3ccc(-c4ccc(F)cc4F)o3)cc2C1.O=C(O)C(F)(F)F`: 8%; `COc1ccc(CN2C(=S)N(Cc3ccccc3)C(=O)C2CC(=O)Nc2ccccc2)cc1OC` (stereo not drawn): 6%; `O=c1cc(NCCCCNCc2cccc(C(F)(F)F)c2)[nH]c2ccccc12`: 13%.
Still for that read-out and setting: with `O=C(O)C(F)(F)F.O=C(c1cccs1)N(Cc1cccc(-c2ccc(CNCCc3ccccc3)cc2)c1)C1CCN(Cc2ccccc2)CC1` the figure was 3%.
Same read-out and setting: next, `CC1CN(c2cc(=O)n(Cc3cccc(NC(=O)Nc4ccc(-c5ccccc5)cc4)c3)cn2)CC(C)N1.O=C(O)C(F)(F)F` (stereo not drawn): 2%.
The molecule `O=C(O)C(F)(F)F.Oc1ccc(CCNc2nc(NCCCOc3ccccc3-c3cccnc3)nc(N3CCNCC3)n2)cc1` displayed an Inhibition of 10%.
Molecule `CC(Sc1nnc(-c2cccs2)[nH]1)C(=O)c1c[nH]c2ccccc12` (stereo not drawn) yielded an Inhibition of 0%.
Still for that read-out and setting: next, `O=C(/C=C/c1ccc(Cl)c(Cl)c1)NCCCCCCN1CCN(C(=O)Nc2cc(F)cc(F)c2)CC1`: 23%.
Same read-out and setting: with `COc1ccc(-c2nc(NC(=O)Cc3cccc(OC)c3)sc2C)cc1` the figure was 1%; with `Cn1cnc2c(Nc3ccncc3)nc(-c3ccc4c(c3)OCO4)nc21.O=C(O)C(F)(F)F`, 19%.
In the case of `O=C(c1cc(-c2ccco2)n[nH]1)N1CCN(S(=O)(=O)c2ccc(Br)cc2)CC1`, the Inhibition came out at 1%.
`O=C(N[C@@H](Cc1ccccc1)CN1CCC(Oc2ccc(F)cc2)CC1)c1ccc(OCCCN2CCCCC2)cc1.O=C(O)C(F)(F)F` had an Inhibition of 38%.
In turn, `COc1cccc2c(NN=Cc3ccccc3F)ccnc12` displayed an Inhibition of 6%.
The same measure, in the same setting: next, `Cc1ccc(C(=O)Nc2ccc(-c3nc4ccccc4[nH]3)cc2)cc1S(=O)(=O)N1CCOCC1`: 56%.
The molecule `Cc1cc(NCCC(=O)Nc2ccccc2)nc(NCCc2ccccc2)n1.O=C(O)C(F)(F)F` came in with an Inhibition of 0%.
The same measure, in the same setting: with `COc1cc(Cc2cnc(N)nc2N)ccc1OCc1cccc(Oc2ccccc2)c1` the figure was 18%.
Same read-out and setting: next, `O=C(Nc1ccc(N2CCN(c3ncccc3C(F)(F)F)CC2)nc1)c1cccs1`: 7%.
The same measure, in the same setting: with `CCn1c(-c2ccccc2)cc2nnc3ccccc3c21` the figure was 34%; with `COc1cc(OCCCN(C)Cc2ccc(OC)c(OC)c2)ccc1NC(=O)c1cccc2c(O)c3cccc(F)c3nc12`, 10%; with `Fc1cccc(COc2ccc(Nc3ncnc4sc(C#CCNC5CCC5)cc34)cc2Cl)c1`, 15%.
The molecule `Brc1ccc(Nc2ccnc3cc(-c4nccs4)ccc23)cc1Oc1ccnc2cc(-c3nccs3)ccc12` had an Inhibition of 15%.
`Cc1[nH]c(C)c(-c2ccc(OCc3cc(F)cc(F)c3)nc2)c(=O)c1Br` showed an Inhibition of 37%.
As to `CC(C)CCCC(C)(C)NC[C@@H](O)[C@H](Cc1ccccc1)NC(=O)c1cc(NC(C)C)cc(N2CCCCS2(=O)=O)c1F.O=CO`, the Inhibition was 11%.
`COc1ccc2c(-c3ccccc3)noc2c1` yielded an Inhibition of 0%.
On the same count and under the same terms, next, `CN1CCN(CC(=O)Nc2cccc(-c3ccc(-c4nc5cc(F)ccc5[nH]4)cc3)c2)CC1`: 20%; `COc1ccc2nccc([C@@H](O)CN3CCC(NCc4ccc5c(c4)NC(=O)CS5)CC3)c2n1.O=C(O)C(=O)O`: 1%.
Still for that read-out and setting: next, `Cc1cccc2nc(-c3cccc(-c4cccc(NC(=O)Cc5c[nH]cn5)c4)c3)[nH]c12`: 32%.
`O=C(/C=C/c1ccc(Cl)c(Cl)c1)NCCCCCN1CCC(NC(=O)Nc2cccc(Cl)c2)CC1`: the Inhibition is 52%.
The same measure, in the same setting: with `NCCCN(Cc1ccc(Cl)c(Cl)c1)C(=O)Nc1ccc(Cl)c(Cl)c1` the figure was 100%; with `O=C(CCc1c[nH]cn1)Nc1cccc(-c2ccc(-c3nc4cc(F)ccc4[nH]3)cc2)c1`, 18%.
The same measure, in the same setting: with `Cc1noc(-c2ccc3c(c2)CCN(CCC2CCC(NC(=O)c4cc5ccccc5[nH]4)CC2)CC3)n1.Cl` (stereo not drawn) the figure was 21%.
On the same count and under the same terms, next, `c1ccc(Oc2ccc(Nc3ccnc(Nc4cccc(CNCCCN5CCOCC5)c4)n3)cc2)cc1`: 0%.
For the molecule `O=C(Nc1ccc(-c2ccccc2)c(OCCN2CCNCC2)c1)c1ccc(-c2ccc(Cl)cc2)cc1`, the Inhibition came to 92%.
For `FC(F)(F)c1cccc2c(NN=Cc3ccccc3)ccnc12`, the Inhibition came to 10%.
